Hit rate of the full screen: of about 360,000 compounds, about 25,000 (6.9%) were called active. Another 9% or so got no clear call; they are omitted. Shown is part of a subset that was picked to be rich in actives. Unmarked numbers belong to inactive results. The call rests on the fitted dose curve; in most records, active means well fitted inhibition curve with a large enough effect; inconclusive means small, poorly fitted or top-dose-only effect; inactive means flat fitted curve, though single readings scatter.
Biological target: Luciferin 4-monooxygenase (Photinus pyralis) (UniProt P08659)
Assay: qHTS profiling assay for firefly luciferase inhibitor/activator using purifed enzyme and Km concentrations of substrates (counterscreen for miR-21 project); further: nearly all actives have a fitted effect of over 55% in size;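 on activity change, negative = inhibition: plate controls were vehicle for no effect and reference inhibitor for full effect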
Conditions: purified FLuc, luminescence inhibition; series mostly up to 57.5 µM; activity change, negative = inhibition: at the top concentration
How it was run: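 Biochemical qHTS of compounds, final roughly 60 µM downward over six points, against 10 nM purified firefly luciferase using Km concentrations of substrates (10 uM D-luciferin, 10 uM ATP) in Tris acetate pH 7.5 buffer; luminescence output.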
Potency means the concentration at half of the fitted maximal effect.

Sequence of Luciferin 4-monooxygenase (Photinus pyralis) (P08659 whole entry, looked up): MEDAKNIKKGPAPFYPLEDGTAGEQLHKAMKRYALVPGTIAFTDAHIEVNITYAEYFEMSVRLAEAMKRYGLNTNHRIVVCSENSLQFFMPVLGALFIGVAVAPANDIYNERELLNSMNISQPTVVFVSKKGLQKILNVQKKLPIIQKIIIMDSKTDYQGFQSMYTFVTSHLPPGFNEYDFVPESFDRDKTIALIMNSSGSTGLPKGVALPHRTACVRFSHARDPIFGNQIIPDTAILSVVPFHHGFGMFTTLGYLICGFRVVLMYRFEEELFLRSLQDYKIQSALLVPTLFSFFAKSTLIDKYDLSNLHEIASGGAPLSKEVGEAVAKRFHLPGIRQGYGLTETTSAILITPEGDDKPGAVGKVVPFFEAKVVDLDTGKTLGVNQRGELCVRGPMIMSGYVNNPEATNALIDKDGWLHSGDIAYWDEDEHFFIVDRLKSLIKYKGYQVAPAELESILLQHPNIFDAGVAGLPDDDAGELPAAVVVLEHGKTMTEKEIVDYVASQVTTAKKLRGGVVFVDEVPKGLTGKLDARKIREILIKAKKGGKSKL

Q: With `CC(=O)Nc1ccccc1Sc1ccc2c3c(cccc13)C(=O)N(c1ccc(C)cc1)C2=O` as the molecule, how does the “activity change, negative = inhibition” value read?
A: 0.663%

Q: Which “activity change, negative = inhibition” value does the source give for `O=S(=O)(NCC(c1ccccc1)N1CCc2ccccc21)c1ccccc1` (stereo not drawn) here?
A: -6.21%

Q: `O=C(Nc1cccc(Cl)c1)Nc1ccccc1NS(=O)(=O)c1cccs1` was tested. Which Potency did it give?
A: 16.9 µM (active)

Q: Which Potency does the source give for `CCC(Sc1nncn1C)C(=O)Nc1nnc(-c2ccc(Cl)cc2)s1` (stereo not drawn) here?
A: 15.1 µM (active)

Q: For `O=C(CN1CCCCCC1)Nc1c(Cl)cc(Cl)cc1Cl`, which Potency is on record?
A: 15.1 µM (active)

Q: `CN(Cc1cnccn1)C(=O)c1cc(COc2cccc(C(F)(F)F)c2)on1` was tested. Which “activity change, negative = inhibition” value did it give?
A: -18.1%

Q: `CC(Sc1nc(-c2ccccc2)cc(C(F)(F)F)n1)C(=O)Nc1ccc2c(c1)OCO2` (stereo not drawn) was tested. Which “activity change, negative = inhibition” value did it give?
A: 0.268%

Q: For `COc1ccc(S(=O)(=O)NCc2cccn2Cc2cccc(C)c2)cc1Cl`, which “activity change, negative = inhibition” value is on record?
A: -8.6%

Q: With `CC(C)Oc1ccc(S(=O)(=O)N2CCOCC2)cc1NC(=O)C1CCCC1` as the molecule, how does the “activity change, negative = inhibition” value read?
A: 0.0682%

Q: `Cc1ccc(/C(N)=N/OC(=O)COc2ccc(Cl)c(C)c2)cc1` was tested. Which “activity change, negative = inhibition” value did it give?
A: 1.16%

Q: With `O=C(NCCc1ccc(Cl)cc1)c1ccc2c(c1)N(Cc1ccc(F)cc1)C(=O)CS2` as the molecule, how does the “activity change, negative = inhibition” value read?
A: -14.2%

Q: With `CC1(C)NC(=O)N(CC(=O)N2CCN(S(=O)(=O)c3ccccc3F)CC2)C1=O` as the molecule, how does the “activity change, negative = inhibition” value read?
A: 3.62%

Q: How did the “activity change, negative = inhibition” value turn out when `CCN(CCCNC(=O)c1cc2c(=O)n(CC)c3ccccc3c2s1)Cc1ccccc1` was run?
A: 6.98%

Q: Which “activity change, negative = inhibition” value does the source give for `CN1CCNC(=O)C1CC(=O)N1CC=C(c2ccc(F)cc2)CC1` (stereo not drawn) here?
A: -1.89%

Q: With `O=C(Cn1c(=O)n(-c2ccc(F)cc2)c(=O)c2sc3ccccc3c21)NC1CCCC1` as the molecule, how does the “activity change, negative = inhibition” value read?
A: 1.27%

Q: Which “activity change, negative = inhibition” value does the source give for `Cc1oc(-c2ccccc2)nc1Cn1c(SCc2cccc(C(F)(F)F)c2)nc2cccnc21` here?
A: -14.9%

Q: How did the “activity change, negative = inhibition” value turn out when `CCCCC(=O)NCc1ccc(F)cc1` was run?
A: 0.712%

Q: How did the “activity change, negative = inhibition” value turn out when `CCOc1cc(C(=O)NCCc2csc3nc(-c4ccc(C)cc4)nn23)cc(OCC)c1OCC` was run?
A: 6.07%

Q: Which Potency does the source give for `CC1CCC(C(C)C)C(=O)/C1=C\c1ccc(NC(=O)CCC(=O)O)cc1` (stereo not drawn) here?
A: 16.9 µM (active)

Q: With `CCOC(=O)c1c(NC(=O)/C=C/c2ccc(OC)cc2)sc2c1CCC(C)C2` (stereo not drawn) as the molecule, how does the “activity change, negative = inhibition” value read?
A: -4.98%

Q: With `COc1cccc(NC(=O)CN(C)C(=O)/C=C/c2cn(-c3ccccc3)nc2-c2cccs2)c1` as the molecule, how does the “activity change, negative = inhibition” value read?
A: -13.6%

Q: With `COc1ccc(Cl)cc1NC(=O)CSc1nc2ccccc2c2nc(-c3ccccc3)nn12` as the molecule, how does the “activity change, negative = inhibition” value read?
A: -0.248%

Q: `O=C1Cc2cc(S(=O)(=O)Nc3ccc(OC(F)(F)F)cc3)cc3c2N1CCC3` was tested. Which “activity change, negative = inhibition” value did it give?
A: 3.14%

Q: For `COc1ccc(N2C(=O)CSC23C(=O)N(Cc2cccc(F)c2)c2ccccc23)cc1Cl` (stereo not drawn), which “activity change, negative = inhibition” value is on record?
A: -0.272%

Q: With `COCCN(Cc1ccco1)C(=O)Cn1ncc2c([nH]c3ccccc32)c1=O` as the molecule, how does the “activity change, negative = inhibition” value read?
A: -7.77%

Q: With `CCOc1ccc(C(=O)NCC(=O)N2CCCCCCC2)cc1OCC` as the molecule, how does the “activity change, negative = inhibition” value read?
A: 0.971%

Q: For `Cc1ccc(C2CC(c3cccc(C)c3)n3nc(N)nc3N2)cc1` (stereo not drawn), which “activity change, negative = inhibition” value is on record?
A: 1.9%

Q: For `Cc1ccc(F)cc1NC(=O)CSCc1c(C)noc1C`, which “activity change, negative = inhibition” value is on record?
A: 3.3%

Q: How did the “activity change, negative = inhibition” value turn out when `CCOC(=O)C1=C(c2ccccc2)NC(=S)NC1c1ccc(Cl)cc1` (stereo not drawn) was run?
A: 1.44%

Q: With `O=C(Cn1c(=O)sc2ccccc21)Nc1nc2c(s1)CCCC2` as the molecule, how does the “activity change, negative = inhibition” value read?
A: -4.24%

Q: Which “activity change, negative = inhibition” value does the source give for `COc1cc(OC)c(NC(=O)c2cc(S(=O)(=O)N3CCCC3)cn2C)cc1Cl` here?
A: -6.55%

Q: Which “activity change, negative = inhibition” value does the source give for `CNS(=O)(=O)c1ccc(N2CCCC2=O)c([N+](=O)[O-])c1` here?
A: -1.57%

Q: For `Cc1cc(C)cc(NC(=O)C(OC(=O)c2ccc(O)cc2)c2ccccc2)c1` (stereo not drawn), which “activity change, negative = inhibition” value is on record?
A: -0.427%

Q: Which Potency does the source give for `O=C1c2ccccc2C(=O)N1CCOc1ccc(F)cc1` here?
A: 13.5 µM (active)

Q: How did the “activity change, negative = inhibition” value turn out when `CCOC(=O)c1c(CNCc2ccccc2F)c2sc(C)cc2n1C` was run?
A: -1.74%

Q: `O=C(Nc1cccc2ccccc12)c1onc2c1CCCC2` was tested. Which Potency did it give?
A: 8.49 µM (active)

Q: With `COc1ccc2nc(N3CCCC(O)C3)c(C#N)cc2c1` (stereo not drawn) as the molecule, how does the Potency read?
A: 7.57 µM (active)

Q: Which “activity change, negative = inhibition” value does the source give for `COc1c(Cl)cc(C(=O)N(Cc2ccccc2F)C2CCS(=O)(=O)C2)cc1Cl` (stereo not drawn) here?
A: -0.344%

Q: Which “activity change, negative = inhibition” value does the source give for `CSc1ccc(C2c3c(oc4ccccc4c3=O)C(=O)N2CCCN2CCOCC2)cc1` (stereo not drawn) here?
A: -7.46%

Q: Which “activity change, negative = inhibition” value does the source give for `CCN(C(=O)COC(=O)Cc1c(F)cccc1Cl)c1c(N)n(Cc2ccccc2)c(=O)[nH]c1=O` here?
A: -0.25%

Q: `Cc1ccsc1/C=N/Nc1ccc(Cl)nn1` was tested. Which “activity change, negative = inhibition” value did it give?
A: -19.8%

Q: With `CC1CCC2(CC1)N=C(c1ccccc1)C(=O)N2CC(=O)Nc1ccc(F)c(Cl)c1` (stereo not drawn) as the molecule, how does the “activity change, negative = inhibition” value read?
A: -0.323%

Q: How did the “activity change, negative = inhibition” value turn out when `COc1ccc(Cl)cc1NC(=O)CCC(=O)c1ccc(C)cc1` was run?
A: 2.33%

Q: For `COc1ccc(OC)c(NC(=O)c2cnn(-c3ccccc3Cl)c2NC(=O)c2ccco2)c1`, which “activity change, negative = inhibition” value is on record?
A: 5.56%

Q: `COc1ccc(Nc2ncc(F)c(N3CCOCC3)n2)cc1` was tested. Which Potency did it give?
A: 2.39 µM (active)

Q: For `C[C@@H](NC(=O)[C@@H]1Cc2ccccc2CN1)C(=O)NC1CCCC1`, which “activity change, negative = inhibition” value is on record?
A: 0.763%

Q: `CN(C)CCn1c2c(c(SCC(=O)NCc3ccccc3)nc1=O)CCC2` was tested. Which “activity change, negative = inhibition” value did it give?
A: -2.52%

Q: `COc1ccccc1N=C1SC(C)CN1C(=O)C1CCC1` (stereo not drawn) was tested. Which “activity change, negative = inhibition” value did it give?
A: 1.9%

Q: With `Cc1cccc(OCC(=O)Nc2ccc(C(=O)O)cc2NC(=O)COc2cccc(C)c2)c1` as the molecule, how does the “activity change, negative = inhibition” value read?
A: 0.888%

Q: With `Cc1[nH]n(C)c(=O)c1N=Nc1ccc(S(C)(=O)=O)cc1` as the molecule, how does the “activity change, negative = inhibition” value read?
A: -0.788%

Q: How did the “activity change, negative = inhibition” value turn out when `CCC1CCCCN1C(=S)Nc1ccc(S(=O)(=O)Nc2ncccn2)cc1` (stereo not drawn) was run?
A: 2.39%

Q: `CC(C)(C)OC(=O)N/N=C/c1ccc(C(=O)O)cc1` was tested. Which Potency did it give?
A: 19 µM (active)

Q: For `CCCOc1cccc(C(=O)Nc2cccc(NC(=O)c3ccc(C(C)(C)C)cc3)c2)c1`, which Potency is on record?
A: 1.69 µM (active)

From PubChem BioAssay AID588342 (National Center for Advancing Translational Sciences (NCATS), 2011)
